Experimental data from PubChem BioAssay (NCATS).
Where “and” joins values, the source holds several entries; their conditions need not be identical. Identical values can stand only once. Results filed as inconclusive are left out. A call without a number means that no potency is given here. Calls of active or inactive are those of the source. The call rests on the fitted dose curve.

How the values were obtained:
[1] = Cytotoxicity counterscreen for inhibitors of SARS-CoV-2 cell entry (AID 1645845); further: nearly all actives have a fitted effect of over 50% in size
Method in brief: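 48 h compound treatment (after 1 h preincubation), HEK293-ACE2 cells, 37 C/5% CO2; ATP luminescence endpoint; normalized to cell wells and media blanks.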

[2] = Primary qHTS to identify inhibitors of SARS-CoV-2 cell entry (AID 1645846); conditions: activity change, negative = inhibition: at 57.1 µM (top of the series) unless noted; further: nearly all actives have a fitted effect of over 45% in size
Method in brief: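 Luminescence readout (Bright-Glo luciferase) 48 h after pseudoparticle addition. HEK293-ACE2 cells, 1500/well; compound pre-incubation 1 h; Normalized to spike PP and bald PP.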
Potency means the concentration at half of the fitted maximal effect.

| SMILES | Potency [1] | activity change, negative = inhibition [2] | Potency [2] | outcome [1] |
| --- | --- | --- | --- | --- |
| CCn1cc(C(=O)O)c(=O)c2cnc(N3CCNCC3)nc21 | inactive | 0.978% |  |  |
| CCC(C(=O)NC(=O)NC(C)=O)c1ccccc1 (stereo not drawn) | inactive |  | inactive |  |
| CCCCCCCC/C=C/C(=O)O | inactive |  | inactive |  |
| C#C[C@]1(O)CC[C@H]2[C@@H]3CCC4=CC(=O)CC[C@@H]4[C@H]3CC[C@@]21CC | inactive |  | inactive |  |
| CCCCOC(=O)c1ccc(O)cc1 | inactive |  | inactive |  |
| C1COC(NC(C2CC2)C2CC2)=N1 | inactive | 1.02% |  |  |
| COc1cc(OC)c(C(=O)CCCN2CCCC2)c(OC)c1 | inactive | -26.6% |  |  |
| Cc1cccn2c(=O)c(-c3nnn[nH]3)cnc12 | inactive |  | inactive |  |
| Cc1ccsc1/C=C/C1=NCCCN1C | inactive | -11.3% |  |  |
| O=C(Oc1ccccc1C(=O)O)c1ccccc1O | inactive | -27.2% |  |  |
| CO/N=C(/C(=O)N[C@@H]1C(=O)N2C(C(=O)OCOC(=O)C(C)(C)C)=C(C)CS[C@H]12)c1csc(N)n1 | inactive | -24.9% |  |  |
| CC(C)NCC(O)c1ccc(NS(C)(=O)=O)cc1 (stereo not drawn) | inactive | -13.1% and -25% |  |  |
| COc1ccc(NS(=O)(=O)c2ccc(N)cc2)nn1 | inactive |  | inactive |  |
| COc1ccc(C(=O)NCc2ccc(OCCN(C)C)cc2)cc1OC | inactive | -12.5% |  |  |
| O=C(O)CCCCC1CCSS1 (stereo not drawn) | inactive |  | inactive |  |
| COC(=O)c1cc(Cl)ccc1NS(=O)(=O)C(F)(F)F | inactive |  | inactive |  |
| CO[C@@]1(NC(=O)C2SC(=C(C(N)=O)C(=O)O)S2)C(=O)N2C(C(=O)O)=C(CSc3nnnn3C)CS[C@@H]21 (stereo partly drawn) | inactive | 4.49% |  |  |
| CCOc1cc(CC(=O)N[C@@H](CC(C)C)c2ccccc2N2CCCCC2)ccc1C(=O)O | inactive | -13.4% |  |  |
| C[C@@H]1[C@H](O)[C@@H](C)/C=C/C=C\C=C\C=C\C=C\C=C\C=C\[C@H](O[C@@H]2O[C@H](C)[C@@H](O)[C@H](N)[C@@H]2O)C[C@@H]2O[C@](O)(C[C@@H](O)C[C@@H](O)[C@H](O)CC[C@@H](O)C[C@@H](O)CC(=O)O[C@H]1C)C[C@H](O)[C@H]2C(=O)O (stereo in doubt) | inactive |  | inactive |  |
| CN1CCN2c3ncccc3Cc3ccccc3C2C1 (stereo not drawn) | inactive | -27.6% and -19.2% |  |  |

| SMILES | Potency [1] | activity change, negative = inhibition [2] | Potency [2] | outcome [1] |
| --- | --- | --- | --- | --- |
| CO/N=C(\C(=O)N[C@@H]1C(=O)N2C(C(=O)O)=C(C[N+]3(C)CCCC3)CS[C@H]12)c1csc(N)n1 | inactive | -9.52% |  |  |
| NCC[C@H](O)C(=O)N[C@@H]1C[C@H](N)[C@@H](O[C@H]2O[C@H](CN)[C@@H](O)[C@H](O)[C@@H]2O)[C@H](O)[C@@H]1O[C@H]1O[C@H](CO)[C@@H](O)[C@H](N)[C@@H]1O |  | -28% [at 0.702 µM] |  | inactive [at 0.702 µM] |
| COc1nccnc1NS(=O)(=O)c1ccc(N)cc1 | inactive |  | inactive |  |
| CCCC(O)C(CC)CO (stereo not drawn) | inactive |  | inactive |  |
| CCn1ccc(NS(=O)(=O)c2ccc(N)cc2)nc1=O | inactive |  | inactive |  |
| CN/C(=C\[N+](=O)[O-])NCCSCc1csc(CN(C)C)n1 | inactive |  | inactive |  |
| CC(C)c1ccc2oc3nc(N)c(C(=O)O)cc3c(=O)c2c1 | 10 µM (active) |  | inactive |  |
| NCC(=O)CCC(=O)O | inactive | -19.8% |  |  |
| CCN[C@H]1CN(CCCOC)S(=O)(=O)c2sc(S(N)(=O)=O)cc21 | inactive | -6.75% |  |  |
| CO[C@@]1(NC(=O)C(C(=O)O)c2ccc(O)cc2)C(=O)N2C(C(=O)O)=C(CSc3nnnn3C)CO[C@@H]21 (stereo partly drawn) | inactive | -1.77% |  |  |
| Cc1ccc(C(=O)c2ccc(CC(=O)O)n2C)cc1 | inactive |  | inactive |  |
| COc1ccc2c(c1)c(CC(=O)OC/C=C(\C)CC/C=C(\C)CCC=C(C)C)c(C)n2C(=O)c1ccc(Cl)cc1 | inactive |  | inactive |  |
| CCO[C@H](Cc1ccc(OCCc2ccc(OS(C)(=O)=O)cc2)cc1)C(=O)O | inactive |  | inactive |  |
| O=C(Oc1ccccc1)c1ccccc1O | inactive |  | inactive |  |
| C[C@@H]1C[C@H]2[C@@H]3C[C@H](F)C4=CC(=O)C=C[C@]4(C)[C@@]3(F)[C@@H](O)C[C@]2(C)[C@@]1(O)C(=O)CO | inactive |  | inactive |  |
| NC(=O)NC1N=C([O][Al])NC1=O (stereo not drawn) | inactive | -0.751% |  |  |
| CCCc1ccc(OCC(=O)N2CCN(C(=O)COc3ccc(CCC)cc3OC)CC2)c(OC)c1 | inactive | -6.24% |  |  |
| COc1ccccc1OCC(O)CO (stereo not drawn) | inactive | -15.9% |  |  |
| CN(C)CCOc1ccc(/C(=C(/CCCl)c2ccccc2)c2ccccc2)cc1 | inactive |  | 15.8 µM (active) and 20 µM (active) |  |
